Data: the supplement of paper PMC11732987, “Enantioselective OTUD7B fragment discovery through chemoproteomics screening and high-throughput optimisation” (Communications Chemistry, 2025)

Assays:
Assay in all cases: log2 ratio of Biotin-Ahx-Ub-VS probe labelling (fragment/DMSO); higher = less target engagement (more negative = stronger competition), active = hit call of the paper (q ≤ 0.05, log2 ratio ≤ -1)
Conditions in all cases: compound concentration: 200 uM; treatment time: 3 h
USP19 = target: T1, USP19 (UniProt O94966)
T1 sequence (whole entry): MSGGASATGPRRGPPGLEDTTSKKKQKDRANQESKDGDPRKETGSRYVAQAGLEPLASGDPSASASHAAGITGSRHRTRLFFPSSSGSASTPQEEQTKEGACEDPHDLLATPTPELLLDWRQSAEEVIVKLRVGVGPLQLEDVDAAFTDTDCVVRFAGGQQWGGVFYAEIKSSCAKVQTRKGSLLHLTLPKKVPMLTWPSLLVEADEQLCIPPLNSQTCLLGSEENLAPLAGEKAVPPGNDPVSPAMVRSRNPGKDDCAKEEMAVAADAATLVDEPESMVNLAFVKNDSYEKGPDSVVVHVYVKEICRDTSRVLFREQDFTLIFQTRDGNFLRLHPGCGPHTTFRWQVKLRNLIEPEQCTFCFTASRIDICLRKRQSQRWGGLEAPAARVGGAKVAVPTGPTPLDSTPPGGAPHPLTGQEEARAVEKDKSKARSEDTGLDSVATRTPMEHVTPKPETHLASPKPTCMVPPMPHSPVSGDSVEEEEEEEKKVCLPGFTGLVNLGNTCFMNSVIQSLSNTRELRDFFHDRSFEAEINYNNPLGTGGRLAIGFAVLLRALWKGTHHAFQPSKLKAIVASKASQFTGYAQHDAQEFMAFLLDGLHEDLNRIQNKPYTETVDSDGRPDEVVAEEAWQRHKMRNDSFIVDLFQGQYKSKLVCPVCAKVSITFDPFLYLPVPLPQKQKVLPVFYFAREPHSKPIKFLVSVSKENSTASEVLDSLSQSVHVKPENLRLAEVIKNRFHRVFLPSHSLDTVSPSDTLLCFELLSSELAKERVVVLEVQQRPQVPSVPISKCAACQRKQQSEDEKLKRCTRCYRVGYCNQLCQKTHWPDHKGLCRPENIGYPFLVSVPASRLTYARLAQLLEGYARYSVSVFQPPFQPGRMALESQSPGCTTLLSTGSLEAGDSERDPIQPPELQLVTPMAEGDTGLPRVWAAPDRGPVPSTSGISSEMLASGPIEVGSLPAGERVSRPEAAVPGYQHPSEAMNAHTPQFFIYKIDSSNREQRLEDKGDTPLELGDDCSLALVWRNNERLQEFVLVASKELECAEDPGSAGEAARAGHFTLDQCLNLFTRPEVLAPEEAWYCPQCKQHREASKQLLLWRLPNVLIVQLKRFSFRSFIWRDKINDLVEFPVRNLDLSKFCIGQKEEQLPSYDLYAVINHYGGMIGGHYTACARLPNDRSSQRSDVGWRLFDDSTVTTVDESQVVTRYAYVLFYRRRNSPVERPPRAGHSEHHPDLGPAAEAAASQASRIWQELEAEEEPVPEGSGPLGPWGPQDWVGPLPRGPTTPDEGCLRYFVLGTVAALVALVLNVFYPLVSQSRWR
Summary of the method: (§1)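 Using Biotin-Ahx-Ub-VS at 0.5 µM final for 1 h, DUBs were labelled in HEK293T lysate (495 µg per sample) that had first been treated in triplicate with fragment at 200 µM or vehicle for 3 h. NeutrAvidin enrichment, LysC and trypsin digestion and diaPASEF LC-MS/MS followed. Spectronaut label-free quantities were global-median-normalised. Values are average log2 fragment/vehicle ratios by unpaired t-test, using proteins with ≥2 unique peptides.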

USP22 = target: T2, USP22 (UniProt Q9UPT9)
T2 sequence (whole entry): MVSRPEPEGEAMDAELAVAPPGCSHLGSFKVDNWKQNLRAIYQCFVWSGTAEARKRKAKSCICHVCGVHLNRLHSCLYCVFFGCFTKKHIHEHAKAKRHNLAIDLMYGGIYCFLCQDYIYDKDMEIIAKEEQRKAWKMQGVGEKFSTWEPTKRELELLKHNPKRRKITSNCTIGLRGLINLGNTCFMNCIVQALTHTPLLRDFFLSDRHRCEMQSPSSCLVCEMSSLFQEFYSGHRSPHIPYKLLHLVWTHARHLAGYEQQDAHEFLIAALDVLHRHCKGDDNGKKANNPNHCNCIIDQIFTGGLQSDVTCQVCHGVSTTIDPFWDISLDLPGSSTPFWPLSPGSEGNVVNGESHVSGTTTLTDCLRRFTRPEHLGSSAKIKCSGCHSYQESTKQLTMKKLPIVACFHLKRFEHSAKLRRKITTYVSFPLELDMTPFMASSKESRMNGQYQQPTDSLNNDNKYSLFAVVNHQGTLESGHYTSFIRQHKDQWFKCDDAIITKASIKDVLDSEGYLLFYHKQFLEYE
Summary of the method: as §1

USP24 = USP24 (UniProt Q9UPU5)
Summary of the method: as §1

USP25 = target: T3, USP25 (UniProt Q9UHP3)
T3 sequence (whole entry): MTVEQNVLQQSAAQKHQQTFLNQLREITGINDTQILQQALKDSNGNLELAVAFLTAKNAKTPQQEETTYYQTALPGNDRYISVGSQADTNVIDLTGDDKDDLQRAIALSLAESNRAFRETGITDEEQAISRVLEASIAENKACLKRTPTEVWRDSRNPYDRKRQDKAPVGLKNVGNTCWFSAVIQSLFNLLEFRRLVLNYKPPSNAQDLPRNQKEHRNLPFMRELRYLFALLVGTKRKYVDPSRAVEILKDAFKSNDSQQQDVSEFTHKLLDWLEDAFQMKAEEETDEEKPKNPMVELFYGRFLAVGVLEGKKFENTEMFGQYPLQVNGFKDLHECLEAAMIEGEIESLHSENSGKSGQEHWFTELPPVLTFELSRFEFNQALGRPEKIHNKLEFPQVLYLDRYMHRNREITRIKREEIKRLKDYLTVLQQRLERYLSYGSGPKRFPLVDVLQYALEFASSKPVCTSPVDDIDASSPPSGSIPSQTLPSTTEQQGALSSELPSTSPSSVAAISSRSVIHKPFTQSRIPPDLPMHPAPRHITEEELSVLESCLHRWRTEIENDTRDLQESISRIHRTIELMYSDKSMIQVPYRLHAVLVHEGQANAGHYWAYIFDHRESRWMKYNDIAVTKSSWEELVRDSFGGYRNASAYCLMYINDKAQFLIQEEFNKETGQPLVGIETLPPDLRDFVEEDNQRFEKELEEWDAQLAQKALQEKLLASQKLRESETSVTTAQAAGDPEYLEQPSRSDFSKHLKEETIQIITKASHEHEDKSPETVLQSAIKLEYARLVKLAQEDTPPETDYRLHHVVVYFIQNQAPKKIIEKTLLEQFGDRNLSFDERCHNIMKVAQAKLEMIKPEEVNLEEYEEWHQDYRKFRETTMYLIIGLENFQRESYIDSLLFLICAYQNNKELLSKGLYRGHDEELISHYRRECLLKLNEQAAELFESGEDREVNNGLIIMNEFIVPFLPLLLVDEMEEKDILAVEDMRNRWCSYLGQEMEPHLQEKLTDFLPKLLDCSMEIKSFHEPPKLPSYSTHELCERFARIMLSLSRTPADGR
Summary of the method: as §1

USP28 = target: T4, USP28 (UniProt Q96RU2)
T4 sequence (whole entry): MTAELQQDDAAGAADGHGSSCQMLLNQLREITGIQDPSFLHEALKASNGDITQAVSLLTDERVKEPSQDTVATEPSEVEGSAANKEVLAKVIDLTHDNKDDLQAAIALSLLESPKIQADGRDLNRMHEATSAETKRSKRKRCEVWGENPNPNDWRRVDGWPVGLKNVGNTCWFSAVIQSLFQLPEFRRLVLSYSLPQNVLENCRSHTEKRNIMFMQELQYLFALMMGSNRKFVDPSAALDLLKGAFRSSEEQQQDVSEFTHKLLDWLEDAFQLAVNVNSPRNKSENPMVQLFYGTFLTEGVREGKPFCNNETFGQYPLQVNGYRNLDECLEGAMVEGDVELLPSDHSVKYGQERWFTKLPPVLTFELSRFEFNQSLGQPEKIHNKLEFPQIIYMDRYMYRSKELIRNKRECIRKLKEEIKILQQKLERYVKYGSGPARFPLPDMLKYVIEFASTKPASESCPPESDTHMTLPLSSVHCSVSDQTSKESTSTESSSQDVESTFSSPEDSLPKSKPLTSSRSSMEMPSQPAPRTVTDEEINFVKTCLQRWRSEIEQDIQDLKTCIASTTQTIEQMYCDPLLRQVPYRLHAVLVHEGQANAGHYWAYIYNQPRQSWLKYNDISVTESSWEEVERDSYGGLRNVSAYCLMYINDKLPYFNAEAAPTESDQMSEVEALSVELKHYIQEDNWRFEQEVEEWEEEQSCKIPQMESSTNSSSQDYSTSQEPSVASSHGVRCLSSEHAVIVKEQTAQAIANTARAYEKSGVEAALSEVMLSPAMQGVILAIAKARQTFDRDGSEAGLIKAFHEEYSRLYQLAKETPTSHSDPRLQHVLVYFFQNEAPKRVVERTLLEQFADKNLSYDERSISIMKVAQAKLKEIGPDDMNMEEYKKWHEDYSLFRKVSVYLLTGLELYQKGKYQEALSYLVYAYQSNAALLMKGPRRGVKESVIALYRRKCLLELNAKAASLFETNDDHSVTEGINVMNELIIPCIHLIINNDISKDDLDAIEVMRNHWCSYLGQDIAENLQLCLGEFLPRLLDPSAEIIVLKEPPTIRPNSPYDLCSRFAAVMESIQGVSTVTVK
Summary of the method: as §1

Measured: log2 ratio of Biotin-Ahx-Ub-VS probe labelling

Chain of USP24 (Q9UPU5 whole entry): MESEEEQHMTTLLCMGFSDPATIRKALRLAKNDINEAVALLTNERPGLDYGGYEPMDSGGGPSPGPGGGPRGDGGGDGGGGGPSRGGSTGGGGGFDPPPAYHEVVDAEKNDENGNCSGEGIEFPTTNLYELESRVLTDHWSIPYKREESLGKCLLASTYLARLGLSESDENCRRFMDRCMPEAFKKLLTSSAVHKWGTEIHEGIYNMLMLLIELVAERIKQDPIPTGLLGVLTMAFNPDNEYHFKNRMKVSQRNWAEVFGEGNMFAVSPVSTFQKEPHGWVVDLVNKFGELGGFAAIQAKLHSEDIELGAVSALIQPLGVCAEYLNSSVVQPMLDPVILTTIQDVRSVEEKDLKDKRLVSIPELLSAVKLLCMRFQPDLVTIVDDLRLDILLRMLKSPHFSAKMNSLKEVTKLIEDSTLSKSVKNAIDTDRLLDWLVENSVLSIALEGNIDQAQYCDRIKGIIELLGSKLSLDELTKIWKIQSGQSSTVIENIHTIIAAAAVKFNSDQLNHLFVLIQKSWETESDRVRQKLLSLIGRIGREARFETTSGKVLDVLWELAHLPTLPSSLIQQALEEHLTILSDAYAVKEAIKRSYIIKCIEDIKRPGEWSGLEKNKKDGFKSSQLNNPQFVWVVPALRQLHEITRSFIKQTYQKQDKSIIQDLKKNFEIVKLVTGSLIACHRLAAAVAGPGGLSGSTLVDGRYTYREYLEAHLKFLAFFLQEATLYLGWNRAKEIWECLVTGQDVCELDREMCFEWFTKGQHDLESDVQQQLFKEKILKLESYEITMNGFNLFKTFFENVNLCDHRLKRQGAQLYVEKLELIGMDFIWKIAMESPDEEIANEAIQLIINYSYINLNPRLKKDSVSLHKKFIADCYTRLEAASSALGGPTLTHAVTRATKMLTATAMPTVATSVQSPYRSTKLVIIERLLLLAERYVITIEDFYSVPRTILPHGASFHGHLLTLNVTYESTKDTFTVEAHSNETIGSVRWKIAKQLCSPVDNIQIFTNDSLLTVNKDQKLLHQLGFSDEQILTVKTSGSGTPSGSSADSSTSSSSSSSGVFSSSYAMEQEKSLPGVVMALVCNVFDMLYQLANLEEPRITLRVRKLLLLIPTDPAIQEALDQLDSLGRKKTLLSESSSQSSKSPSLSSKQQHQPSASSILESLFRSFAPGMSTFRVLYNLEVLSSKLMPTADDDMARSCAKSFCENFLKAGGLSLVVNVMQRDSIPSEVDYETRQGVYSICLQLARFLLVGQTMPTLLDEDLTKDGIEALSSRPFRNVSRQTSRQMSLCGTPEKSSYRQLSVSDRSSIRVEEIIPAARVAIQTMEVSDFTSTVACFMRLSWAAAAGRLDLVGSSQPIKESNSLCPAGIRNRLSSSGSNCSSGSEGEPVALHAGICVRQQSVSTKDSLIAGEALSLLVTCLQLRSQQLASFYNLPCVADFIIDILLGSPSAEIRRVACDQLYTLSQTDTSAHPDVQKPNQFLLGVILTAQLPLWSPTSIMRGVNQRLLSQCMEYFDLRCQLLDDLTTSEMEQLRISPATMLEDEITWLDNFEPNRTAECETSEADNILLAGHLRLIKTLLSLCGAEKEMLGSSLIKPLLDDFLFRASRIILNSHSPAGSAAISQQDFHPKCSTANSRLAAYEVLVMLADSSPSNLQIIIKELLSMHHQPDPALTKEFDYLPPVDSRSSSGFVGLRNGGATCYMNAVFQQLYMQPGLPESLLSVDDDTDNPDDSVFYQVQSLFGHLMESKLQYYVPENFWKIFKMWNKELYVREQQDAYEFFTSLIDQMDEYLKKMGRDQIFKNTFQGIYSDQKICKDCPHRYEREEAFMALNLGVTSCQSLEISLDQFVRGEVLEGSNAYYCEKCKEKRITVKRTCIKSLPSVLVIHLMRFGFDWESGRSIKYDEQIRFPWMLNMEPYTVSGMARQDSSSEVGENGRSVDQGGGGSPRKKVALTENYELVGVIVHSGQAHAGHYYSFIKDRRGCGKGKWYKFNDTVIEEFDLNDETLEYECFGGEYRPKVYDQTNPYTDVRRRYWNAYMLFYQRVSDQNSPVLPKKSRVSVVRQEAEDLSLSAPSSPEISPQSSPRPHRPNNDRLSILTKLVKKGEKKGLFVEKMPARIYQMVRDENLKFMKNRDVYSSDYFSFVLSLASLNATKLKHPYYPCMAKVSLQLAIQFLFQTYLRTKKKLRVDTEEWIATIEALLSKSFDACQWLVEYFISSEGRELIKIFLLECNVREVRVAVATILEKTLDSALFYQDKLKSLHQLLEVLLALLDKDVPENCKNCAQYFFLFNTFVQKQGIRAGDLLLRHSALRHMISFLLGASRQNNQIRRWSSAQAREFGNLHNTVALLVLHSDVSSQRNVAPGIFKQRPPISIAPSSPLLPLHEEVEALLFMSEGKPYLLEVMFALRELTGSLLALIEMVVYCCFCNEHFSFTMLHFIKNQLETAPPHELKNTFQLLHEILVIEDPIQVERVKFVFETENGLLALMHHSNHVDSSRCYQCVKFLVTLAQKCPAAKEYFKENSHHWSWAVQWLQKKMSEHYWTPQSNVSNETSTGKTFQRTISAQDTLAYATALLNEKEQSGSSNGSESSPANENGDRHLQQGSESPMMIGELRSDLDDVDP

Cc1cc(C(=O)NC2CCN(C(=O)CCl)CC2)no1
inactive: USP19 -0.0463 | USP22 -0.208 | USP24 -0.225 | USP25 -0.417 | USP28 -0.353
